In PubChem BioAssay AID2289 (National Center for Advancing Translational Sciences (NCATS), 2010):
“And” between values parts separate entries of the source, which are not always exact repeats. Equal values may be shown once. Hit rate of the full screen: of about 340,000 compounds, about 3,300 (0.97%) were called active. Another 9% or so got no clear call; they are omitted. Calls come from the whole dose curve; as a rule, active = well fitted inhibition curve with a large enough effect; inconclusive = small, poorly fitted or top-dose-only effect, or effect the other way; inactive = flat fitted curve, though single readings scatter. The list shows a part of the results.

experiment: qHTS Assay for Modulators of miRNAs and/or Inhibitors of miR-21; details: HeLa miR-21-FLuc reporter, luciferase luminescence, 48 h; actives lower the signal; note: nearly all actives have a fitted effect of over 55% in size
Procedure, shortened: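 Luminescence from a firefly luciferase reporter carrying a miR-21 binding site downstream, stably expressed under a CMV promoter in HeLa cells that make miR-21 endogenously, reports miRNA modulation after 48 h compound exposure up to approximately 40uM final.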
Potency is the fitted concentration of half-maximal effect.

Potency, active:
Cc1ccccc1OCC1Cc2c(nc(N)c(C#N)c2N)O1 (stereo not given) 14.7 µM
O=C(N/N=C1/CC2C=CCC12)c1ccco1 (stereo not given) 5.21 µM
CC1C2CC(C/C2=N/NC(=O)c2cccs2)C1(C)C (stereo not given) 5.21 µM
CN(C)CCNC(=O)c1cc2sc3ccccc3c2s1 16.5 µM
CCn1ncc(/C=C/C(=O)c2ccccc2)c1C 5.21 µM
C=CCSc1cc(C)nc2c(-c3ccccc3)cnn12 2.07 µM
O=C(COc1ccc(Cl)cc1Cl)c1ccc[nH]1 10.4 µM
C/C(=N/NC(=O)c1cccs1)c1ccc(N2CCOCC2)cc1 11.7 µM
COc1ccc(NC(=O)CSc2nnc(NC(=O)Nc3ccc(OC)cc3)s2)cc1 0.826 µM
O=C(Nc1cc2c(cc1C(=O)O)OCCCO2)c1ccc(C(F)(F)F)cc1 7.36 µM
CCOc1ccc(/C=N/Nc2ccccn2)cc1OC 5.21 µM
CCn1cnc2cc(NCc3ccccc3Cl)ccc21 11.7 µM
CCOC(=O)c1c(C)oc2c1c(C(c1ccccc1)N1CCOCC1)c(O)c1ccccc12 (stereo not given) 3.69 µM
Cc1cccc(-n2cnc3cc(C(=O)N4CCCCC4)ccc32)c1 9.27 µM
O=[N+]([O-])c1ccccc1/C=C/c1ccc2ccccc2n1 1.31 µM
CC(C)(C)C(=O)Nc1ccc(C(=O)OC2CCCCC2)cc1 0.927 µM
COc1ccccc1NC(=O)Nc1ccc(N2CCOCC2)cc1 8.26 µM
O=C(COc1ccc(Cl)cc1Cl)NC(=O)N1CCCCC1 6.56 µM
NC(=O)c1cnn(-c2cc(Oc3ccccc3)ncn2)c1N 2.07 µM
Nc1nc(N2CCN(C(=O)c3ccco3)CC2)nc2ccccc12 14.7 µM
Cc1ccc2cc3cc(C(=O)N4CCCCCC4)oc3nc2c1 0.261 µM
CC(=O)c1cnc(Nc2cccc(C)c2)s1 2.93 µM
O=C1C[C@H]2[C@H](CO)[C@@H](OC(=O)c3ccc(-c4ccccc4)cc3)C[C@H]2O1 7.36 µM
CCc1ccccc1OCC(=O)Nc1ccc2c(c1)OCCO2 5.21 µM
Cc1cc(C(=O)N/N=C/c2c(C)nn(-c3ccccc3)c2C)c(C)o1 8.26 µM
Cc1ccc(-n2c(C)c(C)c3c(NCCCO)ncnc32)cc1 7.36 µM
Cc1ccccc1OCc1nc2ccccc2n1C 1.04 µM
COc1ccc(NC(=O)n2ncc3c(C)cccc32)cc1OC 7.36 µM
O=C(c1ccco1)N1CCN(C(c2ccccn2)c2nnnn2C2CCCC2)CC1 (stereo not given) 7.36 µM
COc1ccccc1NC(=O)c1ccc2nsnc2c1 7.36 µM
CC(C)Oc1ccc2c(=O)c(-c3ccccc3)coc2c1 0.464 µM
Cc1ccc(C2=N/C(=C\N3CCCCC3)C(=O)O2)cc1 1.65 µM
O=C(Nc1cccc(F)c1)c1ccc(-c2ccccc2Cl)o1 2.93 µM
Cc1ccc(COc2ccc3c(c2)OCO3)cc1 3.69 µM
COc1ccc(N=Nc2ccc(N)nc2N)cc1 2.61 µM
CCSc1nnc(NC(=O)c2ccccc2)s1 1.31 µM
COc1ccc(C2=NN(C(=O)CN3CCOCC3)C(c3nc4ccccc4[nH]3)C2)cc1 (stereo not given) 10.4 µM
CN(CC(=O)NCCc1ccccc1)Cc1ccco1 14.7 µM
O=C(CC1CS(=O)(=O)CC1CC(=O)Nc1ccc2c(c1)OCCO2)Nc1ccc2c(c1)OCCO2 (stereo not given) 7.36 µM
O=C(NC(=S)Nc1ccccn1)c1ccco1 3.69 µM
COc1cc(N/N=C/c2ccc(N(C)C)cc2)ncn1 0.208 µM
CCOc1ccc2nc(SCC(=O)N(C)C)[nH]c2c1 7.36 µM
Cc1cc(N)n2ncc(-c3ccccc3)c2n1 3.29 µM
C=CCSc1ncc(C(=O)OCC)c(N)n1 16.5 µM
O=C(CSc1nc(-c2ccc(F)cc2)cs1)N1CCOCC1 6.56 µM
COc1ccc(NC(=O)c2cc3ccccc3o2)c(OC)c1 0.585 µM
Cc1ccc2c(CSc3nnc4ccccn34)cc(=O)oc2c1C 13.1 µM
Cc1ccccc1Nc1nnc(SCC(=O)NC(=O)Nc2ccc3c(c2)OCCO3)s1 10.4 µM
Cc1ccc2nc(-c3ccc(NC(=O)C(C)N4C(=O)c5ccccc5C4=O)cc3)sc2c1 (stereo not given) 1.17 µM
O=C(Nc1ccccc1Br)c1cc(=O)c2ccccc2o1 2.07 µM
CN1CCC(Oc2ccc(Sc3ccccc3)cc2)CC1 5.21 µM
COc1ccc(CN(C(=O)c2cc3ccccc3oc2=O)C2CCS(=O)(=O)C2)cc1OC (stereo not given) 5.85 µM and 13.1 µM
CCOc1ccc(C2=NNC(c3cccs3)=Nc3ccc(OC)cc32)cc1OCC 18.5 µM
CCC(=O)c1ccc(OCc2ccc(C(=O)OC)cc2)cc1 0.261 µM
COc1ccc(N/C=C/C(=O)c2ccc3c(c2)OCO3)cc1OC 13.1 µM
Nc1c(-c2cccc([N+](=O)[O-])c2)nc2ccccn12 5.85 µM
CC(C)C(=O)Nc1nc2c(s1)CC(C(C)(C)C)CC2 (stereo not given) 2.07 µM
Cc1ccc2nc(-c3ccc(NC(=O)CCN4C(=O)c5ccccc5C4=O)cc3)sc2c1 0.0927 µM
O=C1NCC2=C1C(c1ccccc1)Nc1ccccc1N2 (stereo not given) 14.7 µM
CCOC(=O)Cc1c(C)nc2c(-c3ccccc3)cnn2c1C 16.5 µM
Nc1ccc(N=Nc2ccccc2Cl)c(N)n1 2.07 µM
O=C(Cc1noc2ccccc12)Nc1ccccn1 14.7 µM
COc1ccc(Cl)cc1-c1nc(-c2ccc(NC(=O)c3cccs3)cc2)no1 7.36 µM
O=C(NN/C(=N/S(=O)(=O)c1ccc(Cl)cc1)c1ccccc1)c1cccc(Cl)c1 2.07 µM
Oc1ccc(-c2csc(Nc3ccccn3)n2)cc1O 2.61 µM
O=c1cc(CNc2ccc(Br)cc2)nc2sccn12 18.5 µM
N/C(=N\C(=S)Nc1ccccc1)c1ccccc1 0.927 µM
CCC(=O)Nc1cccc(NC(=S)NC(=O)c2cc3ccccc3o2)c1 0.585 µM
Brc1ccc(-c2csc(NC3=NCCCCC3)n2)cc1 10.4 µM
O=C(CSc1ccc(-c2ccccc2)nn1)Nc1ccc2c(c1)OCCO2 8.26 µM
CCOC(=O)COc1ccccc1C1Nc2ccccc2C(=O)N1c1cccc(Cl)c1 (stereo not given) 5.85 µM
COc1cccc2oc3cc(C#Cc4ccccn4)ccc3c(=O)c12 2.93 µM
CCOC(=O)c1cccnc1SCc1cc(=O)n2ccccc2n1 13.1 µM
O=C(CSc1nc2ccccc2o1)c1cc2ccccc2oc1=O 14.7 µM
O=S(=O)(Nc1ccc2oc(-c3ccccc3)nc2c1)c1ccccc1 18.5 µM
CC(C)(C)c1ccc(SCCc2cccnc2)cc1 8.26 µM
CC(=O)c1ccc(NC(=O)c2ncn(-c3ccccc3)n2)cc1 5.85 µM
CCOC(=O)c1cnc(SCCc2ccccc2)nc1N 1.65 µM
Clc1cccc(Cl)c1CSc1nnc2ccccn12 16.5 µM
CCOC(=O)c1cnc2c(-c3ccccc3)cnn2c1C 0.927 µM
O=C(O)c1ccc(N/N=C/c2ccc(-c3ccc(Br)cc3)o2)cc1 5.85 µM
COc1cccc(OCc2cc(C(=O)N3CCN(c4ccccc4OC)CC3)no2)c1 16.5 µM
O=C(NC12CC3CC(CC(C3)C1)C2)N1CCN(C(=O)c2ccco2)CC1 16.5 µM
O=C(CSc1ccc(-c2ccccc2)nn1)c1ccccc1 16.5 µM
CC(=O)Oc1ccc(-c2csc(Nc3cccc(C)n3)n2)cc1 1.47 µM
c1ccc(Nc2nc(-c3cccs3)cs2)nc1 0.293 µM
O/N=C/c1ccc(OCc2ccccc2F)c(Cl)c1 0.464 µM
CC1=NN(C(N)=S)C(=O)C1N=Nc1ccc(Br)cc1 (stereo not given) 1.31 µM
CCOc1cc(/C=N/O)ccc1OCc1ccccc1F 16.5 µM
CCC(C)c1ccc(OCc2ccc(C(=O)O)o2)cc1 (stereo not given) 0.233 µM
Cc1cc(N)n2ncc(-c3ccc(F)cc3)c2n1 4.65 µM
C/C(=N/NC(=O)c1cccs1)c1cccs1 2.93 µM
Cc1ccc2nc(-c3ccc(NC(=O)CSc4nc(N)cc(=O)[nH]4)cc3)sc2c1 8.26 µM
CC(=O)COc1ccc2c(c1C)O/C(=C\c1ccco1)C2=O 3.69 µM
CCCc1cc(C(=O)NNC(=S)Nc2cccc(C)c2)cs1 3.69 µM
COc1ccc(N=Nc2ccc3ccccc3c2)c(O)c1 0.233 µM
Cc1ccc2sc(-c3ccc(NC(=O)CCN4C(=O)c5ccccc5C4=O)cc3)nc2c1 0.104 µM
NC(=O)c1ccsc1NC(=O)c1coc2ccccc2c1=O 1.17 µM
CCCn1nnc(NC(=O)c2ccc3ccccc3c2)n1 4.14 µM
CCc1ccc2nc(N3C(=O)C(O)=C(C(=O)c4ccco4)C3c3cccs3)sc2c1 (stereo not given) 6.56 µM
NC(=O)c1ccsc1NC(=O)c1cc(=O)c2ccccc2o1 0.329 µM
N/C(=N\O)c1ccc(N2CCN(c3ncccc3C(F)(F)F)CC2)nc1 4.65 µM
N=c1oc2ccccc2cc1C(=O)Nc1cccc(F)c1 0.165 µM
CCOC(=O)c1cn2nc(Oc3ccccc3)ccc2n1 5.85 µM
Cc1cc(C)n2nc(SCCOc3ccccc3F)nc2n1 11.7 µM
